In all, about 400,000 compounds went through this assay and about 13,000 (3.2%) were called active. Another 18% or so got no clear call; they are omitted. Calls come from the whole dose curve; as a rule, active = well fitted cell-killing curve with a large enough effect; inconclusive = small, poorly fitted or top-dose-only effect, or effect the other way; inactive = flat fitted curve, though single readings scatter. The list comes from a sample in which actives are over-represented; it also holds similar structures and randomly drawn compounds. Entries that show only a call come without a potency.
Test: qHTS assay for MDR1-selective chemotherapeutics: Primary screen using the drug-selected MDR subline cells KB-V1; note: nearly all actives have a fitted effect of over 60% in size
Conditions: KB-V1 MDR cells viability, CellTiter-Glo, 72 h; series mostly up to 46.1 µM
How it was run: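 KB-V1 cells (P-gp-expressing MDR subline of KB-3-1) in phenol-red-free DMEM with 10% FBS were exposed to library compounds over a concentration series for 72 h at 37 degrees C. Viability read by CellTiter-Glo luminescence; concentration-effect curves fitted after normalization.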
Potency is the fitted concentration of half-maximal effect.

Row | SMILES | Potency
1 | CCCCCCC1(C)NC(c2ccc3c(c2)OCO3)=CC(c2ccccc2O)N1 (stereo unspecified) | inactive
2 | CN1c2ccc(C=O)c3c(C=O)ccc(c23)N(C)C1(C)C | 18.4 µM (active)
3 | COc1ccc(/C=C/c2ccnc3ccccc23)cc1OC | inactive
4 | Cc1ccc(/C=N/NC(=O)CSc2nc3ccccc3o2)cc1 | inactive
5 | COc1ccc(C2NC(=O)N(C)C3=C2C(=O)N(c2ccc(C(=O)O)cc2)C3)cc1 (stereo unspecified) | inactive
6 | CCOc1ccc2nc(N3CCCC(C(=O)Nc4cc(C)ccc4C)C3)sc2c1 (stereo unspecified) | inactive
7 | CSc1nc2ccc(S(=O)(=O)N3CCc4ccccc43)cc2s1 | 3.66 µM (active)
8 | COc1cc(CCN=Cc2ccccc2O)c([N+](=O)[O-])cc1OC | inactive
9 | Cc1cc(C)cc(NS(=O)(=O)c2ccc(F)cc2)c1 | inactive
10 | COc1ccc(C(CNCC(=O)Nc2ccccc2F)N(C)C)cc1 (stereo unspecified) | inactive
11 | O=C(NC1CCN(C(=S)Nc2ccc(Cl)cc2)CC1)C1CCCCC1 | inactive
12 | Clc1ccccc1SCc1nc2ccccc2[nH]1 | 20.6 µM (active)
13 | COC(=O)c1ccccc1S(=O)(=O)Nc1ccc(OC)cc1 | inactive
14 | Cc1ccc(CNC(=O)CCc2c(C)nc3c(c(C)nn3-c3ccccc3)c2C)cc1 | inactive
15 | CC1(C(=O)Nc2cccc3c2CCCC3)CCN1C(=O)C1(c2ccccc2)CC1 (stereo unspecified) | inactive
16 | CC1Cc2ccccc2N1C(=O)CSc1nc2ccccc2o1 (stereo unspecified) | 14.6 µM (active)
17 | CCOC(=O)c1ccccc1NC(=O)c1nn(-c2ccc(OC)c(Cl)c2)c(=O)c2c1c1ccccc1n2C | inactive
18 | O=C(c1cc(-c2ccc(Cl)cc2)on1)N1CCN(c2ccccc2)CC1 | inactive
19 | COc1ccc([N+](=O)[O-])cc1NC(=O)C(C)OC(=O)C1c2ccccc2Oc2ccccc21 (stereo unspecified) | 9.2 µM (active)
20 | O=[N+]([O-])c1ccc(/C=C/c2ccc3cccnc3c2)cc1 | inactive
21 | OC[C@@H]1CN(Cc2cccs2)C[C@H](n2cnc3c(NC4CCCC4)ncnc32)O1 | inactive
22 | O=C(Nc1ccc(-c2nnc(-c3ccccc3)o2)cc1)C1CCCO1 (stereo unspecified) | 8.2 µM (active)
23 | O=C(CNC(=O)c1ccc(Br)o1)Nc1ccccc1 | inactive
24 | CCC(c1nnnn1C1CCCC1)N(Cc1cccs1)Cc1cc2cccc(C)c2[nH]c1=O (stereo unspecified) | 23.1 µM (active)

Row | SMILES | Potency
25 | CCCCC(CCC(=O)Nc1ccc(C(=O)OCC)cc1)C(=O)O (stereo unspecified) | inactive
26 | O=C(c1cc(-c2ccc(F)cc2)on1)N1CCN(c2ccc(F)cc2)CC1 | inactive
27 | O=C(NNC(=O)c1ccc(Cl)nc1)c1ccc(Br)cc1 | inactive
28 | CN1CC(c2ccccc2)C2(COc3ccccc3C2=O)C12C(=O)Nc1ccccc12 (stereo unspecified) | 20.6 µM (active)
29 | COc1cc(C(=O)Nn2c(CC(C)C)nc3ccccc3c2=O)cc(OC)c1OC | inactive
30 | O=C(C1CCN(S(=O)(=O)c2ccc(Br)s2)CC1)N1CCN(c2ccccc2)CC1 | inactive
31 | O=C(NCc1ccc(F)cc1)c1ccc2nc(N3CCCCC3)sc2c1 | inactive
32 | Cc1ccc(S(=O)(=O)N2CCN(C(=O)CCC(=O)NC3CCCc4ccccc43)CC2)cc1 (stereo unspecified) | 23.1 µM (active)
33 | O=C(O)C(c1ccccc1)N1C(=O)/C(=C\c2ccc(-c3cccc(Cl)c3)o2)SC1=S (stereo unspecified) | inactive
34 | O=C(Nc1ccc(N2CCOCC2)cc1)c1cccc2c(-c3ccc(F)c(F)c3)coc12 | inactive
35 | CNc1nccc(-c2ccc(Cl)cc2)c1C#N | 8.2 µM (active)
36 | C[C@H](NC(=O)[C@@H]1CCCN1C(=O)[C@@H]1CCCN1C(=O)c1ccccc1)c1ccccc1 | inactive
37 | CC1(C(=O)NS(=O)(=O)c2cccc(F)c2)CCN1C(=O)Cc1cc(F)ccc1F (stereo unspecified) | inactive
38 | Cc1cc(C)c2sc(NC(=O)c3ccc(S(=O)(=O)N4CCCC4)cc3)nc2c1 | inactive
39 | CSc1ccccc1C(=O)NCc1ccccc1 | inactive
40 | O=C(NCc1ccccc1)C1c2ccccc2OCC(=O)N1C1CC1 (stereo unspecified) | inactive
41 | COc1ccc(CN2CCC(C)(Oc3cccc(F)c3)C2)c2ccccc12 (stereo unspecified) | inactive
42 | CC(C)CC1C(=O)N(Cc2cn(CC3CCCCC3)nn2)CCS(=O)(=O)N1Cc1ccc(-c2ccc(Cl)cc2)cc1 (stereo unspecified) | inactive
43 | O=C(COc1ccc(Br)cc1F)NC1CCN(Cc2ccccc2)CC1 | inactive
44 | COc1ccc(C(C)(NC(C)=O)c2nc(-c3ccc(S(C)(=O)=O)cc3)cs2)cc1 (stereo unspecified) | inactive
45 | O=C(Nc1cc2ccccc2oc1=O)C1CCCCC1 | inactive
46 | c1ccc(CCN2CN=C(Nc3nc4ccccc4o3)NC2)cc1 | 13 µM (active)
47 | Cc1cccc(Cn2c(CN3CCC(C(=O)NCc4ccccc4Cl)CC3)cc3ccccc32)c1 | inactive
48 | CCCNC(=O)c1cc(C2CCCCN2S(=O)(=O)c2ccc(C#N)cc2)on1 (stereo unspecified) | inactive

Row | SMILES | Potency
49 | c1ccc(CNCc2ccc(CNCc3ccccc3)cc2)cc1 | inactive
50 | CNc1cc(-c2c(OC)cccc2OC)ncn1 | inactive
51 | Cc1nn2c(=O)cc(COC(=O)CNC(=O)c3ccc(F)cc3)nc2s1 | inactive
52 | Cc1cccc(N2CCN(c3ccc(C(=O)O)cc3NC(=O)c3ccccc3F)CC2C)c1 (stereo unspecified) | inactive
53 | CCC(=O)Nc1ccc(C(=O)CSc2nnc(CNc3ccc(Cl)cc3)o2)cc1OC | 14.6 µM (active)
54 | CCCCc1nc2ccc(F)cc2cc1C | inactive
55 | CCOc1cc(C(C(=O)NCC2CCCO2)N(C(=O)Cn2nnc3ccccc32)c2cccc(OC)c2)ccc1O (stereo unspecified) | inactive
56 | CNC[C@H]1OCc2cnnn2CCCC(=O)N([C@H](C)CO)C[C@@H]1C | inactive
57 | Cc1c(Cl)cccc1NC(=O)C1CCCN(C(=O)c2cnn(-c3ccccc3)c2-n2cccc2)C1 (stereo unspecified) | inactive
58 | O=C(Nc1cccnc1)c1noc2c1CCCCC2 | 23.1 µM (active)
59 | CN(C)CCNC(=O)c1ccc(-c2cn3c(-c4ccc(Oc5ccccc5)cc4)cnc3cn2)cc1 | inactive
60 | OC[C@@H]1CN(Cc2ccc(-c3ccccc3)cc2)C[C@H](n2cnc3c(NC4CCCC4)ncnc32)O1 | inactive
61 | O=C(O)C1CCCCC1C(=O)Nc1ccc(Cl)cc1 (stereo unspecified) | inactive
62 | C[C@H]1Cn2cnc(C(=O)N[C@H](C)c3ccccc3)c2C(=O)N1 | inactive
63 | N#Cc1ccc(C(C(=O)NCc2ccccc2)n2c(=O)c(-c3ccco3)nc3ccccc32)cc1 (stereo unspecified) | inactive
64 | C[C@H]1CN([C@@H](C)CO)S(=O)(=O)c2ccc(-c3cccc(F)c3)cc2O[C@@H]1CN(C)C | inactive
65 | CC1(Cc2ccccc2C#N)C(=O)Nc2ccc(-c3ccc4[nH]ccc4c3)cc21 (stereo unspecified) | 6.51 µM (active)
66 | CN1CCN(CC(=O)Nc2cccc([N+](=O)[O-])c2)CC1 | inactive
67 | O=C(Nc1cccc(S(=O)(=O)NC2=NCCC2)c1)c1ccc(F)cc1F | inactive
68 | OC(CNCC1CCCO1)Cn1c2ccc(Br)cc2c2cc(Br)ccc21 (stereo unspecified) | 23.1 µM (active)
69 | COc1ccc(C(=O)Nc2onc3c2CCCC3)cc1 | inactive
70 | O=c1c(-c2cccc(Cl)c2)c[nH]n1-c1ccccc1 | inactive
71 | CN(C)c1ccnc2sc3c(=O)n(Cc4ccccc4)cnc3c12 | 8.2 µM (active)
72 | CCn1cc(CN2CCC(C(=O)Nc3cccc(-c4cccc(Cl)c4)c3)CC2)cn1 | inactive

Row | SMILES | Potency
73 | Cc1ccc(S(=O)(=O)N(CCc2ccccc2)c2ccc3c(c2)C2CC3CCN2C(=O)OCc2ccccc2)cc1 (stereo unspecified) | inactive
74 | COc1ccc(CN2C(=O)C(CC(=O)NCCN3CCOCC3)CC(C(=O)N(C(C)C)C(C)C)=C2C)cc1 (stereo unspecified) | inactive
75 | CCOc1ccc2[nH]c(=S)sc2c1 | inactive
76 | Cc1[nH]c2ccccc2c1C(=O)C(C)Sc1nnc(C2CC2)o1 (stereo unspecified) | 7.31 µM (active)
77 | COC(=O)[C@]12CCCCC=C1N(Cc1ccc3c(c1)OCO3)C(=O)[C@H](CC(=O)NCc1cccs1)C2 | inactive
78 | CC(=O)c1c(N2CCN(c3ccc(F)cc3)CC2)nc(=S)n(-c2ccccc2)c1C | inactive
79 | COc1ccc(CCNC(=O)COC(=O)Cc2ccccc2F)cc1 | inactive
80 | O=C(CN1C(=O)NC2(CCc3ccccc32)C1=O)NC1CCCCC1 (stereo unspecified) | inactive
81 | COc1ccccc1/C=C/C(=O)NC1CC2CCC1C2 (stereo unspecified) | inactive
82 | COc1ccccc1-c1cc2nc(NCc3cccc(Cl)c3)ccn2n1 | inactive
83 | OC[C@@H]1CN(Cc2ccc3c(c2)OCO3)C[C@H](n2cnc3c(NCc4ccco4)ncnc32)O1 | inactive
84 | CCN(CC)S(=O)(=O)c1ccc(OC)c(NC(=O)CCc2c(C)noc2C)c1 | inactive
85 | Cc1cc(C(=O)CSc2nc(N)cc(=O)[nH]2)c(C)n1Cc1ccco1 | inactive
86 | CCn1cc(C(=O)N2CCN(C3CCCCC3)CC2)c2cc(OC)c(OC)cc2c1=O | inactive
87 | CCCN(CC1COc2ccccc2O1)C(=S)Nc1ccc(C)cc1 (stereo unspecified) | inactive
88 | COc1ccc(NC(=O)Cn2c(=O)cc(C)c3c(C)nn(-c4cccc(Cl)c4C)c32)cc1OC | inactive
89 | COc1ccc(NC(C)=O)cc1NC(=O)CN1CCN(c2ccc(F)cc2)CC1 | inactive
90 | COc1ccc(CCNC(=O)Nc2ccc3c(c2)c(=O)n(C)n3C)cc1OC | inactive
91 | COc1cc(OC)cc(C(=O)Nc2cc3nn(-c4ccccc4)nc3cc2Cl)c1 | inactive
92 | COc1ccc(-c2ccc(C(=O)NCCN3CCOCC3)c3occc23)c(C)c1 | inactive
93 | CS(=O)(=O)Nc1ccc(C2=NN(S(C)(=O)=O)C(c3cccs3)C2)cc1 (stereo unspecified) | inactive
94 | CC[C@H]1CN2CCc3cc(OC)c(OC)cc3[C@@H]2C[C@@H]1C[C@H]1NCCc2cc(OC)c(OC)cc21 | 5.17 µM (active)
95 | CCN(CC)c1ccc(NC(=O)c2ccc(Cl)nc2)cc1 | 4.61 µM (active)
96 | CCOC(=O)c1cc2cc(OC)ccc2n1C1CCN(C)CC1 | inactive

From PubChem BioAssay AID1347076 (National Center for Advancing Translational Sciences (NCATS), 2019)
